Results: PMC4336329 (PLoS ONE, 2015)
Hit rate of the full screen: of about 310,000 compounds, about 2,200 (0.71%) showed an effect of 50% or more. Effects have a minus sign here. Shown is part of a subset that was picked to be rich in strong results.

Each molecule was assayed against human ether-à-go-go-related gene (hERG) potassium channel (human, UniProt Q12809) (assay: primary screen, population patch clamp on CHO cells stably expressing hERG; higher = less effect of the substance).
Chain of human ether-à-go-go-related gene (hERG) potassium channel (Q12809 whole entry, looked up): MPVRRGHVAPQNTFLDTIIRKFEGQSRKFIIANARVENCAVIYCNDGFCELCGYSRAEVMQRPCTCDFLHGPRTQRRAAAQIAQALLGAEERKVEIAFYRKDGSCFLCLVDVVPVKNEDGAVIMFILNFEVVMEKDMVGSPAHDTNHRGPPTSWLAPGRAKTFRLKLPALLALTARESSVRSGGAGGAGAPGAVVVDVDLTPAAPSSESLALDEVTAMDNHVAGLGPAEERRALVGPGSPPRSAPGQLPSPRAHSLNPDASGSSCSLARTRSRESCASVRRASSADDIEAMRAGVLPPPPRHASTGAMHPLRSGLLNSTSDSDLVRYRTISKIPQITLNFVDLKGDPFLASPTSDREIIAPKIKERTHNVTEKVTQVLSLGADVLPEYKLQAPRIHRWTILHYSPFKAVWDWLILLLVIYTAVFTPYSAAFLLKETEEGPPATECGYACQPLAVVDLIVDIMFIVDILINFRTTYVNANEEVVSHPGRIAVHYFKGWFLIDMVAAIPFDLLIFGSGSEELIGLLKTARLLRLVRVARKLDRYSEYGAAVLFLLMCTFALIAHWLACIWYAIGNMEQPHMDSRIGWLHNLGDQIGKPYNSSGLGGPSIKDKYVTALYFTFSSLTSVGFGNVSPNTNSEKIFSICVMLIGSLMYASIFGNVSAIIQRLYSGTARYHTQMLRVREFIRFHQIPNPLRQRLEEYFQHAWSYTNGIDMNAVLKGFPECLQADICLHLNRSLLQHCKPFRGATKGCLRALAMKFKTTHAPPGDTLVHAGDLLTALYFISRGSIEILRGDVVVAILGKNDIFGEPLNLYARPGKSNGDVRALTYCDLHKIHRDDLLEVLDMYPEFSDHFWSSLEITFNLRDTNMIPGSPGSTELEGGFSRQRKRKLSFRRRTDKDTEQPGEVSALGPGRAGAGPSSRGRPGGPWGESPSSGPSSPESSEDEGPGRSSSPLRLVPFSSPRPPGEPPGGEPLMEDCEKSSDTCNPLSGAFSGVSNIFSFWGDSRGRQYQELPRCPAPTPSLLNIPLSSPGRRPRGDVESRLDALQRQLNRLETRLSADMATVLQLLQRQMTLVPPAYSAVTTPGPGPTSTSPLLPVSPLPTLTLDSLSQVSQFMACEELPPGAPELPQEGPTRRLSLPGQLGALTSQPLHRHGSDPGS
For Cc1cccc2sc(N(CCCN(C)C)C(=O)c3nc4ccccc4s3)nc12.Cl, the “hERG current change (%, negative = inhibition) at 1uM” value was 3.73%. In the case of Cc1cccc(-c2nc(CN3CCCC(C(=O)NC4CCCC4)C3)c(C)o2)c1 (stereo not drawn), the “hERG current change (%, negative = inhibition) at 1uM” value is reported as -26.4%. O=C(COC(=O)/C=C/c1ccccc1F)Nc1nnc(-c2ccccc2)o1 was tested, and the “hERG current change (%, negative = inhibition) at 1uM” value was 7.16%. With O=c1[nH]c(Cn2nnc(-c3ccccc3)n2)nc2scc(-c3ccccc3)c12 the “hERG current change (%, negative = inhibition) at 1uM” value was 13.1%. For COc1cc2c(cc1OC)CN(CCC(C)c1ccc(Cl)cc1)CC2.O=C(O)/C=C\C(=O)O (stereo not drawn), the “hERG current change (%, negative = inhibition) at 1uM” value was -50.5%. For COc1ccc(N2CCN(c3nc(=S)n(-c4ccccc4)c(C)c3C(C)=O)CC2)cc1, the “hERG current change (%, negative = inhibition) at 1uM” value was 10.2%. For COc1ccc(CN2CCC(n3nccc3NC(=O)C3CCCC3)CC2)c(OC)c1, the “hERG current change (%, negative = inhibition) at 1uM” value was -70.6%. CNc1nnc(-c2ccc(C)cc2)c2ccccc12 was tested, and the “hERG current change (%, negative = inhibition) at 1uM” value was -5.45%. In the case of CCN(CC1CCCN(CCc2cccc(F)c2)C1)C(=O)c1cc2ccccc2o1 (stereo not drawn), the “hERG current change (%, negative = inhibition) at 1uM” value is reported as -64.7%. In the case of O=C(c1ccc(F)cc1)C1CCN(Cc2ccc(F)cc2)CC1, the “hERG current change (%, negative = inhibition) at 1uM” value is reported as 2.51%. In the case of COc1cc(OC)cc(C(=O)N2CCN(C(=O)COc3ccc4ccccc4c3)CC2)c1, the “hERG current change (%, negative = inhibition) at 1uM” value is reported as -4.51%. COc1cccc(-c2ocnc2C(=O)Nc2ccc(N3CCOCC3)cc2N2CCOCC2)c1 was tested, and the “hERG current change (%, negative = inhibition) at 1uM” value was 15.6%. CCN1CCN(c2ccc(NC(=O)c3cccc(F)c3)cc2Cl)CC1 was tested, and the “hERG current change (%, negative = inhibition) at 1uM” value was -8.27%. For C=CCn1c(SCC(O)Cn2c3ccccc3c3ccccc32)nnc1-c1ccco1 (stereo not drawn), the “hERG current change (%, negative = inhibition) at 1uM” value was 13.9%. For CC1CCCC(C)N1CCCNC(=O)CN1C(=O)c2cccnc2Oc2ccc(Cl)cc21 (stereo not drawn), the “hERG current change (%, negative = inhibition) at 1uM” value was 6.15%. CC(C)CN1CCC(=O)N([C@H](COc2ccccc2)c2ccccc2)CC1 was tested, and the “hERG current change (%, negative = inhibition) at 1uM” value was -64.3%. CCOc1ccc(CN(C)CC(=O)NCc2ccccc2Cl)cc1 was tested, and the “hERG current change (%, negative = inhibition) at 1uM” value was -73.6%. With O=C(NCCCn1ccnc1)C(=O)c1c[nH]c2ccccc12 the “hERG current change (%, negative = inhibition) at 1uM” value was 3.2%. With Cc1csc(N(C)C(=O)CSc2nnc(COc3ccccc3C)o2)n1 the “hERG current change (%, negative = inhibition) at 1uM” value was 6.62%. In the case of O=C(O)c1ccc(CNCc2ccc(Cl)cc2)cc1, the “hERG current change (%, negative = inhibition) at 1uM” value is reported as 11.3%. For C=CCn1c(SCC(=O)OCC)nc2cc(C(=O)NCc3ccco3)ccc2c1=O, the “hERG current change (%, negative = inhibition) at 1uM” value was -9.92%. In the case of O=C(Nc1ccccc1)c1nccn1Cc1ccc(F)cc1, the “hERG current change (%, negative = inhibition) at 1uM” value is reported as 11.3%. With CN(Cc1ccccc1)C(=O)C1CCN(S(=O)(=O)c2ccc(-n3cnnn3)cc2)CC1 the “hERG current change (%, negative = inhibition) at 1uM” value was -62%. In the case of COc1cc(CN2CCN(CCCc3ccccc3)CC2CCO)cc(OC)c1 (stereo not drawn), the “hERG current change (%, negative = inhibition) at 1uM” value is reported as -46.8%. With Cc1cccc(NC(=O)CN2CCN(C(=O)c3cccc(-n4cnnn4)c3)CC2)c1C the “hERG current change (%, negative = inhibition) at 1uM” value was -11.9%. With O=C(Nc1nnc(-c2cccnc2)o1)c1cccc(Cl)c1 the “hERG current change (%, negative = inhibition) at 1uM” value was 3.43%. c1cncc(-c2nnc(SCc3cccc4ccccc34)o2)c1 was tested, and the “hERG current change (%, negative = inhibition) at 1uM” value was 0.0047%. O=C(NCc1cccnc1)c1cccn2c(=O)c3sccc3nc12 was tested, and the “hERG current change (%, negative = inhibition) at 1uM” value was -16.3%. For COc1ccc(NC(=O)CN(C)C(=O)CCCc2nc3ccccc3s2)cc1, the “hERG current change (%, negative = inhibition) at 1uM” value was -15.7%. With CC(=O)c1ccc(NC(=O)C(C)N2CCN(C/C=C/c3ccccc3)CC2)cc1 (stereo not drawn) the “hERG current change (%, negative = inhibition) at 1uM” value was -41%. For O=C(c1cc(-c2ccccc2)on1)N1CCCc2ccccc21, the “hERG current change (%, negative = inhibition) at 1uM” value was 8.2%. With O=C(c1ccco1)N1CCN(C(=O)C2CC(c3ccc(Cl)cc3)=NO2)CC1 (stereo not drawn) the “hERG current change (%, negative = inhibition) at 1uM” value was -66.5%. For COc1ccc(C)cc1S(=O)(=O)N(C)CC(=O)N1CCC(C(N)=O)CC1, the “hERG current change (%, negative = inhibition) at 1uM” value was 9.99%. CCOc1cccc(NC(=O)C2CC(=O)N(C)C(=Nc3cccc(F)c3)S2)c1 (stereo not drawn) was tested, and the “hERG current change (%, negative = inhibition) at 1uM” value was 9.17%. In the case of COc1c(/C=N/NC(=O)c2ccccc2O)c(CCN(C)C(C)=O)cc2c1OCO2, the “hERG current change (%, negative = inhibition) at 1uM” value is reported as 8.13%. In the case of CC(C)C(NC(=O)c1c(F)cccc1F)C(=O)NCC(c1ccccc1)N(C)C (stereo not drawn), the “hERG current change (%, negative = inhibition) at 1uM” value is reported as 7.89%. Cc1ccc(C(=O)Nc2nc3nc(-c4ccccc4)cc(=O)n3[nH]2)cc1 was tested, and the “hERG current change (%, negative = inhibition) at 1uM” value was 14.5%. With O=S1(=O)CCC(NCC2CCCO2)C1 (stereo not drawn) the “hERG current change (%, negative = inhibition) at 1uM” value was 12.9%. In the case of O=C(NC1CC2CCCC(C1)N2Cc1cccs1)c1ccc([N+](=O)[O-])cc1 (stereo not drawn), the “hERG current change (%, negative = inhibition) at 1uM” value is reported as -78.6%. With COc1cccc(OCC(O)CN2CCC(C)CC2)c1.Cl (stereo not drawn) the “hERG current change (%, negative = inhibition) at 1uM” value was 3.42%. Cl.N=c1n(CCN2CCCC2)c2ccccc2n1CC(O)c1ccc(Cl)c(Cl)c1 (stereo not drawn) was tested, and the “hERG current change (%, negative = inhibition) at 1uM” value was -33.2%. For O=C(Nc1cc(SCC(O)CO)cc([N+](=O)[O-])c1)c1ccc(-n2cnnn2)cc1 (stereo not drawn), the “hERG current change (%, negative = inhibition) at 1uM” value was 17.4%. For COc1ccc(CCN2CC(C(=O)O)CC2=O)cc1OC (stereo not drawn), the “hERG current change (%, negative = inhibition) at 1uM” value was 2.95%. In the case of COc1ccccc1Nc1nc(N)nc(CN2CCN(Cc3ccccc3)CC2)n1, the “hERG current change (%, negative = inhibition) at 1uM” value is reported as -76.6%. In the case of COCCNC(=O)CSc1nc2sccc2c(=O)n1-c1ccccc1, the “hERG current change (%, negative = inhibition) at 1uM” value is reported as 16.6%. For CC(C(=O)Nc1cccc([N+](=O)[O-])c1)N1CCN(C/C=C/c2ccccc2)CC1 (stereo not drawn), the “hERG current change (%, negative = inhibition) at 1uM” value was -74.2%. For CC(=O)NS(=O)(=O)c1ccc(NC(=O)CC(C)c2ccccc2)cc1 (stereo not drawn), the “hERG current change (%, negative = inhibition) at 1uM” value was 2.97%. In the case of COC(=O)[C@H]1C[C@H]1[C@@H](NC(=O)c1cccnc1)c1ccccc1, the “hERG current change (%, negative = inhibition) at 1uM” value is reported as 11.4%. With CCCCN1CNC(=S)N(c2cc(C)ccc2C)C1 the “hERG current change (%, negative = inhibition) at 1uM” value was 7.21%. O=C(NCC(c1cccs1)N1CCOCC1)c1cc(S(=O)(=O)N2CCOCC2)c(Cl)cc1Cl (stereo not drawn) was tested, and the “hERG current change (%, negative = inhibition) at 1uM” value was 6.08%. With OCCCNc1ncnc2sc3c(c12)CCN(Cc1ccccc1)C3 the “hERG current change (%, negative = inhibition) at 1uM” value was 7.54%. For COc1cc(C(=O)N2CCN(C/C=C/c3ccccc3)CC2)cc(OC)c1C, the “hERG current change (%, negative = inhibition) at 1uM” value was 6.9%. For COc1ccccc1OCC(=O)N1CCC2(CC1)CC(=O)c1ccccc1O2, the “hERG current change (%, negative = inhibition) at 1uM” value was -4.96%. In the case of COc1ccc(C(C)=O)cc1CN1C(=O)NC2(CCCCCCC2)C1=O, the “hERG current change (%, negative = inhibition) at 1uM” value is reported as 19.8%.
